A selection: hits, their analogues and other compounds. The true share with any hit is near 2.4%.
D2 PAM-1: Beta-Arrestin HTS for Positive Allosteric Modulators of the Human D2 Dopamine Receptor: Potentiators; DiscoveRx D2 beta-arrestin cells, luminescence, 90 min; 100% = 57 uM dopamine signal; potentiation, % (concentration not given with the values); 360,000 compounds, 0.23% hits; AID 624464, 2012; in the data active = potentiation above about 50%; inconclusive = mostly about 30% to 49%
Target sequence (P14416 whole entry, looked up): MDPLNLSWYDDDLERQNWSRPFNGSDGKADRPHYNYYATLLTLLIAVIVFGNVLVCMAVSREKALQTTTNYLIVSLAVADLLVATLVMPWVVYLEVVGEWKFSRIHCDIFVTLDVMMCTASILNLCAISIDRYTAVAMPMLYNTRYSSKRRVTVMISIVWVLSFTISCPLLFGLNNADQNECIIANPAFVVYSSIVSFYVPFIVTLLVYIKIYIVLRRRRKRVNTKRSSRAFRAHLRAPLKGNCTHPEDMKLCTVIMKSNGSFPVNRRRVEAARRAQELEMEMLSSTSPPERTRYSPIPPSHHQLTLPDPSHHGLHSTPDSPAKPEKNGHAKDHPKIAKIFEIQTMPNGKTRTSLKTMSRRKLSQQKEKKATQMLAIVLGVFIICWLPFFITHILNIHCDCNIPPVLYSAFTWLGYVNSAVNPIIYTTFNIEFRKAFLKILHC
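PathHunter beta-arrestin assay in DiscoveRx D2 cells. Compounds were added with an EC20 of dopamine (50 nM final) for 90 min at 37 deg C. Luminescence was read 1 h after detection reagent, with 57 uM dopamine as the EC100 control.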
D2 ag-1: HTS Assay for Allosteric Agonists of the Human D2 Dopamine Receptor: Primary Screen for Agonists. activation, % at 2 µM. HEK293 T-REx D2 cells, calcium flux agonist mode. D(2) dopamine receptor (Homo sapiens), P14416. 340,000 compounds, 0.53% hits;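 active = activation over 3 SD above normal in the single-dose calcium agonist read, cut at about 30% in these data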; also: 0% is about no effect
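HEK293 Trex D2 cells, tetracycline-induced, o/n 30 C 5% CO2; no-wash Ca dye, RT 30–90 min; 10-cycle baseline, 23 nl cpd added, kinetic Ca read 180 s; agonist hits = positive Ca response.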
D2 antag: HTS Assay for Allosteric Antagonists of the Human D2 Dopamine Receptor: Primary Screen for Antagonists; D(2) dopamine receptor (Homo sapiens), P14416; HEK293 TREx D2 cells, calcium flux, dopamine EC80; inhibition, % at 10 µM; 340,000 compounds, 2% hits; in the data active = inhibition above about 30%; inactive = below that, where a call was filed; also: 0% is about no effect
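In this primary screen, negative modulation is detected by tracking calcium flux after an EC80 dopamine challenge in inducible HEK293 T-REx D2 cells preexposed to test compound for 180 s.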
D2 ag-2: Beta-Arrestin HTS for Positive Allosteric Modulators of the Human D2 Dopamine Receptor: Agonists; AID 624465, 2012; activation, % (test concentration not listed); D(2) dopamine receptor (Homo sapiens), P14416; 360,000 compounds, 0.084% hits; DiscoveRx PathHunter D2 beta-arrestin, luminescence, 90 min; 100% = 57 uM dopamine signal; in the data active = activation above about 40%; inconclusive = between about 15% and that limit
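Agonist mode: compounds alone added to overnight-plated D2 PathHunter cells for 90 min at 37 C, with 57 uM final dopamine (EC100) defining full response. Beta-arrestin recruitment detected by chemiluminescent reagent, read after 1 h at ambient temperature.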
D2 PAM-2: HTS Assay for Positive Allosteric Modulators of the Human D2 Dopamine Receptor: Primary Screen for Potentiators; HEK293 T-REx D2, calcium flux, EC20 dopamine potentiation; 340,000 compounds, 0.34% hits; AID 485347, 2010; potentiation, % at 10 µM;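 active = potentiation over 3 SD above the plate norm, cut at about 30% in these data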; also: 0% is about no effect
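Primary screen. Calcium kinetics in induced HEK293 T-REx D2 cells: compound pre-addition 180 s, EC20 dopamine, 180 s more.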
Active calls of the source: *; ? = inconclusive; · = no result given; ! = a repeat was not active.

SMILES | D2 PAM-1 | D2 ag-1 | D2 antag | D2 ag-2 | D2 PAM-2
CCOc1ccc(CCNC(=O)Cn2ncn3nc(-c4ccc(OC)cc4)cc3c2=O)cc1 | -3 | 0 | -12 | 0 | -1
COc1ccc(NC(=O)CC2C(=O)N(c3ccc(F)cc3)C(=S)N2NC(=O)c2ccc(Cl)cc2)cc1 (stereo not given) | -4 | -1 | 37* | -7 | -8
CCOc1cc(N2CCOCC2)c(OCC)cc1NC(=O)C1=COCCO1 | -3 | 1 | 39* | -5 | 5
Cc1cc(NNC(=O)c2ccccc2)nc(NNC(=O)c2ccccc2)n1 | 2 | 0 | 34* | 9 | -23
[N-]=C=C1C(=O)NC(=O)C([n+]2ccc(-c3ccncc3)cc2)C1c1ccccc1C(F)(F)F (stereo not given) | 5 | -1 | 35* | 7 | 3
COc1ccc(OC)c(NS(=O)(=O)c2ccc(Br)s2)c1 | · | -1 | -3 | · | -9
Cc1ccc(/C(N)=N/OC(=O)N2c3ccccc3Sc3ccccc32)cc1 | 101* | · | · | ? | ·
CCOC(=O)c1c(NC(C)=O)sc2c1CCN(Cc1ccccc1)C2 | -8 | 25 | -2 | -3 | -19
COc1cccc(NC(=O)Cn2c(=O)n(-c3cccc(OC)c3)c(=O)c3sc4ccccc4c32)c1 | · | -1 | · | · | 1
CCS(=O)(=O)N1Cc2ccccc2CC1C(=O)Nc1ccc(OC)c(OC)c1 (stereo not given) | 0 | 0 | 4 | -2 | -2
CCOC(=O)N1CCN(C(=O)COc2ccc(S(=O)(=O)Nc3ccc(OCC)cc3)cc2)CC1 | 13 | 0 | 4 | 1 | 11
Cc1cc(C)cc(-n2ccn(CC(=O)Nc3ccccc3C(F)(F)F)c(=O)c2=O)c1 | · | 1 | · | · | -2
CCCCCCn1ccc(=N)cc1 | -7 | -1 | 36* | -4 | -1
Cc1ccc2cc(CN(CC(C)C)S(=O)(=O)c3cccc4nonc34)c(=O)[nH]c2c1 | -5 | 2 | -6 | -10 | -10
COCCCNC(=O)CNC(=O)c1nn(-c2ccc(OC)c(Cl)c2)c(=O)c2ccccc12 | -3 | 0 | 50* | 3 | -2
Nc1nc(NCc2ccco2)nc(N2CCN(Cc3ccccc3)CC2)c1[N+](=O)[O-] | -26 | 0 | 89* | -3 | -15
CC(C)N(Cc1nc(-c2ccccc2)no1)C(=O)c1ccc2c(c1)OCO2 | -8 | -3 | 31* | 1 | 4
COc1ccc(-c2[nH]ncc2CN2CCC(O)(c3ccc(Cl)cc3)CC2)cc1 | -12 | -1 | 18 | 2 | -22
CCOC(=O)C1(CC2CC2)CCN(Cc2ccc3cccc(F)c3n2)CC1 | -10 | 0 | 65* | 2 | -21
CCc1ccccc1N(C)C(=O)Cn1cnc2sc(C)c(S(=O)(=O)N3CCC(C)CC3)c2c1=O | · | 1 | · | · | 22
CCOc1ccc(/C=C2/C(=O)N(c3ccc(OC)cc3)C(=S)N2CC(=O)OC)cc1OCC | 10 | 1 | 17 | -4 | -2
CCn1c2ccc(OC)cc2c2nc3ccccc3nc21 | -12 | -1 | -6 | -2 | 31*
CCN(C(=O)Cn1c(C(=O)OC)cc2sc(Cl)cc21)c1cccc(C)c1 | · | 8 | · | · | 1
CCN(c1ccccc1)S(=O)(=O)c1ccc(NC(=O)c2cc(=O)c3cc(C)cc(C)c3o2)cc1 | · | · | · | · | 1
O=C(CCCN1CCC(c2ccccc2)C1)c1ccc2c(c1)OCCO2 (stereo not given) | -30 | 3 | 79* | -1 | -23
SMILES | D2 PAM-1 | D2 ag-1 | D2 antag | D2 ag-2 | D2 PAM-2
Cc1cc2ncn(/N=C/c3ccc([N+](=O)[O-])s3)c2cc1C | 71* | 3 | 1 | 13 | 13
CCCC1CCc2c(sc(NC(=O)OCC)c2C#N)C1 (stereo not given) | -1 | -1 | · | -2 | 34*
CC1Cc2ccccc2N1C(=O)Cn1cnc2c1c(=O)n(C)c(=O)n2C (stereo not given) | 20 | 0 | 21 | -4 | 1
N/C(=N\OS(=O)(=O)c1ccc(Cl)cc1)c1ccncc1 | 67* | 1 | 1 | ? | 0
C/C(CCc1ccc2c(c1)OCO2)=N\N=C1\NC(=O)CC(C(=O)Nc2ccccc2F)S1 (stereo not given) | -5 | 0 | 40* | -1 | 15
CC(C)OCCCNC(=O)c1ccc2c(c1)NC(=O)c1ccccc1S2 | -1 | -1 | -17 | 2 | 37*!
COc1ccc(-n2c(CN3CCN(c4ccccc4)CC3)nc3ccc([N+](=O)[O-])cc3c2=O)c(OC)c1 | -13 | 18 | 13 | 7 | 3
COc1ccccc1NS(=O)(=O)c1cccc(C(=O)NC2CCN(Cc3ccccc3)CC2)c1 | -15 | 1 | 101* | -3 | -24
COc1cccc(C(=O)Nc2cccc(-c3nc4ncccn4c3C)c2)c1 | · | -2 | · | · | -11
COc1ccc(/C=N/NC(=O)COc2ccc3ccccc3c2)c(C(=O)O)c1OC | -2 | 1 | 7 | -7 | 12
COc1ccc([N+](=O)[O-])cc1NC(=O)Nc1ccccc1 | -33 | 0 | 37* | -1 | -26
CC(C)Cn1cc(NC(=O)NCc2ccccc2Cl)c2ccccc2c1=O | · | -1 | · | · | 2
Cn1c(=NC(=O)c2ccc(S(=O)(=O)N3CCCc4ccccc43)cc2)sc2cc(S(C)(=O)=O)ccc21 | 7 | 0 | -6 | -1 | -2
Cc1ccc(CC(=O)O/N=C(\N)Cc2ccc([N+](=O)[O-])cc2)cc1 | 12 | -1 | -16 | 7 | -6
O=C(C1CCN(S(=O)(=O)c2ccccc2)CC1)N1CCc2ccccc21 | -4 | 98* | 28 | -2 | -12
CC(C)Oc1ccc(CNC(=O)c2cc3ccccn3n2)cc1 | · | 0 | · | · | -2
COc1ccc(CC2(CO)CCN(Cc3cccc4nccnc34)CC2)cc1 | -15 | 0 | -4 | -21 | 5
CC[n+]1c(/C=C/N(C)c2ccccc2)oc2ccc(Cl)cc21 | 59* | -2 | -10 | ? | 12
CN(C)c1ccc(N/C=C/C(=O)C(C)(C)C)cc1 | 66* | 0 | -7 | 9 | -6
COc1cc(OC)c2cc(C(=O)N/N=C/c3cccc(OC)c3O)[nH]c2c1 | 20 | -1 | -10 | -3 | 10
Cc1[nH]c2ccccc2c1/C=N/Nc1ccc(F)cc1F | · | 1 | 31* | · | 1
CCCCSCCCNC(=O)c1cn(CC)c2ccc(S(=O)(=O)N(C)C3CCCCC3)cc2c1=O | · | 1 | · | · | 4
Cc1[nH]n(-c2ccccc2)c(=O)c1/C=N/N(C)c1ccccc1 | 74* | -1 | -15 | 10 | -6
CCOC(=O)c1ccccc1NC(=O)CSc1nccn1C | -21 | 1 | -1 | -2 | 53*
COc1ccccc1CCNC(=O)Cn1ccc2cc(S(=O)(=O)N3CCC(C)CC3)ccc21 | -6 | 0 | 5 | 1 | 34*
